# Out of some 2,300 compounds screened, about 1,200 (52%) were called active. No rule for the calls is given here. The set was probably picked from earlier hits. This is one part of the list. Potency and affinity values are given separately.
# Experiment: mammalian cell cytotoxicity, dose response, cytotoxicity control for M. tuberculosis inhibitor project (AID 435019);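 also: 0% = background wells and 100% = vehicle-treated cells; lower values mean fewer viable cells so more cytotoxicity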
# Details: cytotoxicity counter-screen; series mostly up to 40 µM; viability: at the top concentration
row,SMILES,viability
1,Cc1ccc(C)c(C2C(=O)c3ccccc3C2=O)c1,99.8% (inactive)
2,NN(Cc1ccccc1)C(=S)Nc1ccc(Cl)c(Cl)c1,87.4% (inactive)
3,C=C(C)C1Cc2c(C)nn(-c3nc(C)cc(C)n3)c2C1 (stereo not given),82.5% (inactive)
4,O=C(/C=C/c1ccccc1)N1CCN(CCN2C(=O)c3cccc4cccc(c34)C2=O)CC1,84.9% (inactive)
5,COc1ccc(C(=O)NNc2ccccc2)cc1OC,86.6% (inactive)
6,O=C(CSC1=Nc2ccccc2C2=NC(c3ccccc3)C(=O)N12)NC1CCCCC1 (stereo not given),92.2% (inactive)
7,CN1C(=O)CC(c2ccccc2)C1=O (stereo not given),95.7% (inactive)
8,c1ccc(NNC2=NCCCCC2)cc1,94.5% (inactive)
9,COc1cc(/C=C/c2cc[n+](C)cc2)ccc1OCC(=O)Nc1ccc(Cl)c(Cl)c1,96% (inactive)
10,COC(=O)c1ccc(NC(=S)NC(=O)C2CCC2)cc1,96.1% (inactive)
11,CC1(c2ccc(Cl)c(Cl)c2)NC(=S)N2C1NC(=S)N2c1ccccc1 (stereo not given),91.4% (inactive)
12,Cc1cc(-c2ccc(Cl)cc2)c2cnn(C(C)C)c2n1,88.4% (inactive)
13,Cc1ccc(-c2nc3ccsc3c(=O)o2)cc1,88.2% (inactive)
14,COC(=O)C(C)Oc1ccc(-c2nccc(-c3ccccn3)n2)cc1 (stereo not given),102% (inactive)
15,CCCCSCCCNC(=O)c1cn(CC)c2ccc(S(=O)(=O)N3CCOCC3)cc2c1=O,92.9% (inactive)
16,COc1ccc(C(=O)C[n+]2ccc3c(c2)nc(-c2cc(OC)c(OC)cc2OC)n3C)cc1,101% (inactive)
17,Nc1nc(CN2CCN(c3ccccc3F)CC2)nc(N2CCCc3ccccc32)n1,91.2% (inactive)
18,CCCc1cc(-c2nc(-c3ccc(Br)cc3)cs2)ccn1,87.4% (inactive)
19,CC(=O)c1cccc(NC(=O)C2C3C=CC(C3=C(c3ccccc3)c3ccccc3)C2C(=O)O)c1 (stereo not given),95.7% (inactive)
20,COc1cccc(C(=O)NC2CC3CCCC(C2)N3CC(=O)Nc2ccc(N(C)C)cc2)c1 (stereo not given),82.4% (inactive)
21,CCOc1ccc(NC(=O)CSc2nc(O)c(C)c(=O)n2-c2ccc(F)cc2)cc1,91.2% (inactive)
22,Cc1ccc2c(c1)c1c3n2CCN=C3CCC1,87.1% (inactive)

row,SMILES,viability
1,CC(C)Nc1nc(NC(C)C)nc(N(C)N)n1,91.6% (inactive)
2,CCOc1cccc(C=Nc2cc(C)cc(C)c2O)c1O,96.3% (inactive)
3,O=[N+]([O-])c1cc(-c2ccc(/C=N\n3cnnc3)o2)cc([N+](=O)[O-])c1,91.3% (inactive)
4,O=[N+]([O-])c1ccc(-c2ccc(/C=N/c3c(-c4ccco4)nc4ccccn34)o2)cc1,90.6% (inactive)
5,CCCCCC1CC(CC(=O)NC(=S)Nc2ccc([N+](=O)[O-])cc2)C(=O)O1 (stereo not given),92.9% (inactive)
6,COc1ccc(-c2ccc(C#N)c(SCC(=O)OCc3ccccc3)n2)cc1OC,88.4% (inactive)
7,CCOC(=O)C(C)Sc1ncnc2c1nnn2-c1ccc(F)cc1 (stereo not given),94.5% (inactive)
8,CC1(C)C2CCC1(C)C(OCC[N+](C)(C)CC(=O)OC1CCCCC1)C2 (stereo not given),101% (inactive)
9,CC(=O)CCSc1ncnc2sc(-c3ccccc3)cc12,89.4% (inactive)
10,Nn1c(SCc2ccccc2)nc2ccccc21,91.9% (inactive)
11,COC(=O)CCc1nc2c(C#N)c(-c3ccc(Cl)cc3)ccn2n1,99.9% (inactive)
12,CC(C)(C)c1ccc(OCCCC(=O)NC2=NCCS2)cc1,84.5% (inactive)
13,CCOC(=O)c1sc2nc(C)nc(SC(C)C(=O)N(C)c3ccccc3)c2c1C (stereo not given),83.9% (inactive)
14,O=C(CCCC(=O)OCC(=O)c1cccs1)Nc1ccc(Oc2ccccc2)cc1,99.9% (inactive)
15,CCc1cc2c(=O)n(C(C)C(=O)OC3CCCCC3)cnc2s1 (stereo not given),94% (inactive)
16,COc1ccc(N(CC(=O)Nc2ccccc2C(N)=O)S(=O)(=O)c2ccc(C)c([N+](=O)[O-])c2)cc1,82.1% (inactive)
17,Cc1ccc(S(=O)(=O)NNC(=O)c2cc([N+](=O)[O-])c(C)c([N+](=O)[O-])c2)cc1,94% (inactive)
18,CCc1cccc2c(=O)c(C(=O)N3CCOCC3)c[nH]c12,98.5% (inactive)
19,COc1ccc(N=Cc2ccc(CNS(=O)(=O)c3ccc(Cl)cc3)o2)cc1,95.1% (inactive)
20,CN(C)c1ccc(CNC2C3CC4CC(C3)CC2C4)cc1 (stereo not given),82.2% (inactive)
21,CCOc1ccccc1NC(=O)C12CC3CC(C1)CC(c1ccc(C)cc1)(C3)C2,90.9% (inactive)
22,CCCCCCCCCCNC(=O)C(=O)Nc1ccccn1,98.7% (inactive)

row,SMILES,viability
1,C[C@H](O)[C@H](O)[C@H]1CNc2nc(N)[nH]c(=O)c2N1,92.3% (inactive)
2,Cc1cc(C)cc(NC(=O)CCc2ccc(C)o2)c1,99.8% (inactive)
3,Cc1cc(C(=O)COC(=O)C2=COCCO2)c(C)n1-c1cccc(F)c1,88% (inactive)
4,O=C(NC1CCCCC1)C1CC(=O)N(c2cccc([N+](=O)[O-])c2)C1 (stereo not given),97% (inactive)
5,CC(=O)OC1=Cc2c(ccc3ccc(=O)oc23)OC1(C)C,92.1% (inactive)
6,COc1ccc(/C(O)=C/Sc2nnc(Cc3ccccc3)o2)cc1,102% (inactive)
7,COc1ccc(NCc2nnc(SCC(=O)c3ccc(OC)cc3)o2)cc1,91.7% (inactive)
8,Nc1ccc2c(c1)nnn2-c1ccccc1,92.9% (inactive)
9,COc1cc(/C=C(\C#N)c2nc3c(s2)CC(C)CC3)ccc1O (stereo not given),82.1% (inactive)
10,CCC[C@@H]1C[C@@H](C(=O)NC(C(C)Cl)[C@H]2O[C@H](SC)[C@H](O)[C@@H](O)[C@H]2O)N(C)C1 (stereo not given in full),101% (inactive)
11,Nc1ccc(Oc2ccc3c(c2)OCO3)cc1,91.1% (inactive)
12,O=C1NN(c2ccc(Br)cc2)C(=O)/C1=C\c1ccc(O)cc1O,94.3% (inactive)
13,C=CCOc1ccc(C2=NOC(C(=O)Nc3ccc4c(c3)OCCO4)C2)cc1 (stereo not given),102% (inactive)
14,COc1ccccc1NC(=O)CN1CCN(CC(=O)Nc2ccc3c(c2)OCO3)CC1,91.8% (inactive)
15,Nc1ncc2[nH]cnc2n1,96.1% (inactive)
16,C[C@]12C=CC(=O)C=C1CC[C@@H]1C2=CC[C@]2(C)[C@@H](C(=O)CN3CCN(c4cc(N5CCCC5)nc(N5CCCC5)n4)CC3)CC[C@@H]12,86.1% (inactive)
17,COc1ccc(/C=N/Nc2nncn2N)cc1Br,100% (inactive)
18,CCOC(=O)CSc1snnc1-c1ccccc1,95.3% (inactive)
19,CCc1ccc(CCOc2ccc(CC3SC(=O)NC3=O)cc2)nc1 (stereo not given),97.5% (inactive)
20,Cc1cc(C)n(C(=O)c2ccc([N+](=O)[O-])cc2[N+](=O)[O-])n1,93.6% (inactive)
21,Cc1ccc(NC(=O)c2ccc(CSc3nnc(C)s3)cc2)c(C)c1,90.1% (inactive)
22,COC(=O)c1cc(NC(=O)c2c(F)c(F)c(F)c(F)c2F)cc(C(=O)OC)c1,80.9% (inactive)

row,SMILES,viability
1,C=CC[n+]1ccn(-c2nc3ccccc3nc2[N-]S(=O)(=O)c2cccs2)c1,101% (inactive)
2,C/C(CC(=O)Nc1ccc2c(c1)OCCO2)=N\NC(=O)c1ccccc1F,84.3% (inactive)
3,CCOC(=O)C1CCN(c2nc3cc(OC)ccc3cc2C#N)CC1,94% (inactive)
4,N#CC(C(=O)NCc1ccco1)c1nc2ccccc2nc1N1CCOCC1 (stereo not given),85.7% (inactive)
5,O=C(/C=C\c1cccs1)N1CCN(Cc2ccc3c(c2)OCO3)CC1,103% (inactive)
6,COC(=O)C1CC(=O)N(c2ccc(OCc3ccccc3Cl)cc2)C1 (stereo not given),99.3% (inactive)
7,CCCn1nnc(NC(=O)COc2ccc(CC)cc2)n1,98.3% (inactive)
8,CCOC(=O)c1cnc2ccc(OCC)cc2c1N1CCN(c2ccccc2)CC1,83.2% (inactive)
9,CCOC(=O)c1cc(-c2ccccc2)nc2c1c(C)nn2-c1ccccn1,86.2% (inactive)
10,COc1ccc(OCc2nnc3n2N=C(c2ccccc2)C(CC(=O)O)S3)cc1 (stereo not given),94.8% (inactive)
11,Cc1ccsc1/C=C1\SC(N2CCOCC2)=NC1=O,89.7% (inactive)
12,CCOc1ccc(C2=Nc3ccc(Br)cc3C(c3ccc(N4CCOCC4)cc3)=NN2)cc1,83.2% (inactive)
13,Cc1nc(S/C(=C/c2ccc(-c3ccc(Cl)cc3)o2)C(=O)O)n[nH]1,89.2% (inactive)
14,CSCCC(=O)N1CCCC(CNC(=O)c2ccc(-c3ccccc3)cc2)C1 (stereo not given),85.2% (inactive)
15,Cc1cc(C)c(C(N)=O)c(SCC(=O)c2ccc(Cl)cc2)n1,82.3% (inactive)
16,CCC(=O)c1ccc(OCC(=O)OCC(=O)c2cc(C)n(C3CC3)c2C)cc1,97.6% (inactive)
17,COc1ccc(N=Cc2c[nH][nH]c2=O)cc1,104% (inactive)
18,COc1ccc2c(c1)CC/C(=C\C=C\c1ccccc1OC)C2=O,85.3% (inactive)
19,O=S(=O)(Nc1ccn(-c2ccccc2)n1)c1ccc(Br)cc1,96.4% (inactive)
20,CCC(C)OC(=O)C(C)Oc1ccc(-c2ccccc2)cc1 (stereo not given),100% (inactive)
21,O=c1ccn(-c2ccccc2)[nH]1,90.3% (inactive)
22,Cc1ccc(NC(=O)CNCc2cccs2)cc1Br,101% (inactive)

row,SMILES,viability
1,O=C(c1cccc([N+](=O)[O-])c1)N1CCN(c2ccc(N3CCOCC3)nn2)CC1,98.9% (inactive)
2,CCOP(=O)(OCC)/C(=C/N1CCCCC1)NC(=O)c1ccccc1,97.9% (inactive)
3,Cc1nnc(SCc2ccccc2Cl)n(N)c1=O,93.8% (inactive)
4,Cc1ccccc1CSc1nsc(N)n1,93.7% (inactive)
5,CN(CCCCCCCCCCN(C)C(=O)Oc1cccc([N+](C)(C)C)c1)C(=O)Oc1cccc([N+](C)(C)C)c1,99.4% (inactive)
6,CCOC(=O)c1ccc(Nc2cc3ccccc3c(=O)[nH]2)cc1,85.4% (inactive)
7,CCOC(=O)c1ccc(NC(=S)Nc2ccc3[nH]c(=O)[nH]c3c2)cc1,96.7% (inactive)
8,CC(C)(C)OC(=O)NNC(=S)NC1CCCCC1,96.6% (inactive)
9,CCOc1ccc(NC(=O)c2sc3nc(C)nc(N4CCOCC4)c3c2C)cc1,83.9% (inactive)
10,CCOC(=O)CNC(=O)c1sc2ncnc(N3CCc4ccccc4C3)c2c1C,85.3% (inactive)
11,O=C(Nc1ccc(-c2noc(CCc3ccccc3)n2)cc1)c1cccnc1,88.7% (inactive)
12,CCOC(=O)c1nnc(-c2ccccc2)nc1NCc1ccccc1,93.8% (inactive)
13,O=C(OCC(=O)N1CCCCC1)c1cc2ccccc2cc1O,92.3% (inactive)
14,COC(=O)C(CCSC)NC(=O)c1cn(-c2ccc(OC)cc2)c(=O)c2ccccc12 (stereo not given),94.8% (inactive)
15,COC(=O)CSc1nnc([C@H](CC(C)C)NC(=O)OC(C)(C)C)o1,93.8% (inactive)
16,COC(=O)C(C)Oc1ccc(Cc2ncc(C(F)(F)F)cc2Cl)cc1 (stereo not given),101% (inactive)
17,CCCCNC(=S)Nc1ccc2cn[nH]c2c1,98.4% (inactive)
18,COC(=O)[C@H](CC(C)C)NC(=O)c1cc2c(cn1)[nH]c1ccccc12,92.3% (inactive)
19,CCc1nc2ccccc2c(C(=O)Nc2cc(C)ccc2C)c1C,81.3% (inactive)
20,O=C(Oc1ccc2ccccc2c1)c1cncc(Br)c1,87.4% (inactive)
21,N=C1C(c2nc3ccccc3[nH]2)=C(O)CN1NC(=O)c1c[nH]c2ccccc12,99.7% (inactive)
22,CCCCn1c(N)c(N(CC(C)C)C(=O)c2oc3c(Cl)cccc3c2C)c(=O)[nH]c1=O,91% (inactive)

# Reference: PubChem BioAssay AID435019 (Southern Research Specialized Biocontainment Screening …, 2010)
